From PubChem
An excerpt weighted towards active compounds, which were near 4.6% of everything screened.
D1 ag = Allosteric Agonists of the Human D1 Dopamine Receptor: qHTS; HEK293 T-REx D1 cells, calcium flux, agonist mode; AID 504660, 2011; D(1A) dopamine receptor (Homo sapiens), P21728; activation, % at 2 µM; actives 1% (n = 360,000); further: 0% is about no effect
Target sequence (P21728 whole entry, looked up): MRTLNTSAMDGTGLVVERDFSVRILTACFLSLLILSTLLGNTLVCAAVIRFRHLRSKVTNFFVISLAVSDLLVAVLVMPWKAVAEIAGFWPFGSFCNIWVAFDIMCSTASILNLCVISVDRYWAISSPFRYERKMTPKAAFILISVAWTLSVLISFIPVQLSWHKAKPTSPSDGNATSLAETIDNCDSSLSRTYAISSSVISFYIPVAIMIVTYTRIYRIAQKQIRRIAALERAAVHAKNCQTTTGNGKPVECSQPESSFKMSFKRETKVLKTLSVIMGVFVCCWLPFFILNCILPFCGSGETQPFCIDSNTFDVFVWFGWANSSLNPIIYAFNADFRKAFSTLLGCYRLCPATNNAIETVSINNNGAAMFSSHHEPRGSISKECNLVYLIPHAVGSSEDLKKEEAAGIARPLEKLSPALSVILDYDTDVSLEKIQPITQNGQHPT
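Inducible HEK293 T-REx D1 cells, force-coupled to calcium signalling, were plated at 4000 cells/well with tetracycline and held overnight at 30 C. After no-wash calcium dye loading, compound-evoked calcium rise over 180 s flagged agonists.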
TRHR enhancer = qHTS for Small Molecule Agonists and Allosteric Enhancers of Human TRH Receptor: Primary Screen for Enhancers; TRHR cells, fluo-8 calcium fluorescence, EC20 TRH enhancement; Thyrotropin-releasing hormone receptor (Homo sapiens), P34981; enhancement, % at 2 µM; actives 0.66% (n = 360,000); in the data active means enhancement above about 30%; further: 0% is about no effect
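TRHR-expressing cells loaded with fluo-8 calcium dye were read kinetically (ex 480/em 530) during compound addition, then stimulated with an EC20 of TRH (10 nM final). Enhancement of the Gq-mediated intracellular calcium response was scored.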
D1 PAM = Potentiators of Human D1 Dopamine Receptor: qHTS; HEK293 TREx D1 cells, calcium flux, dopamine EC20 potentiation; potentiation, % at 10 µM; actives 0.036% (n = 360,000); AID 504651, 2011; in the data active means potentiation above about 30%; further: 0% is about no effect
TRHR agonist = qHTS for Small Molecule Agonists and Allosteric Enhancers of Human TRH Receptor: Primary Screen for Agonists; Thyrotropin-releasing hormone receptor (Homo sapiens), P34981; TRHR cells, calcium flux fluo-8, FDSS agonist mode; activation, % at 2 µM; actives 0.18% (n = 360,000); AID 493084, 2011; further: 0% is about no effect
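Read-out: compound-evoked intracellular calcium rise in TRHR cells, fluo-8 dye, kinetic FDSS fluorescence at 1 s/cycle following a 10-cycle baseline. Cells cultured overnight before dye loading (30 min–1.5 h, RT).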
D1 antag = Antagonist of Human D 1 Dopamine Receptor: qHTS; actives 3.2% (n = 360,000); HEK293 TREx D1 cells, calcium flux, dopamine EC80; hits give low values; activity change, negative = inhibition, % at 10 µM; AID 504652, 2011; in the data active means activity change below about -30%; further: on the % scale 0 is the no-effect control and ±100 the full control effect
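Tetracycline-induced HEK293 T-REx cells with force-coupled D1 receptor were loaded with a no-wash calcium dye. Compound was added after a 10 s baseline and read kinetically for 180 s; EC80 dopamine was then added and calcium flux followed another 180 s.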
Starred values were filed as active, the others as inactive; ! = not confirmed by another sample. Unless noted, no stated cut-off is given here; in the data, active means activation above about 30%; inactive means the rest.

SMILES | D1 ag | TRHR enhancer | D1 PAM | TRHR agonist | D1 antag
COc1ccc(Nc2cc(C(=O)NCCCN3CCN(c4ccccc4F)CC3)c3ccccc3n2)c(OC)c1 | 0 | -1 | -2 | 0 | -42*
COc1cccc2cc(C(=O)NCc3ccccn3)c(=O)oc12 | 0 | -7 | -3 | 0 | -49*
CN(C)S(=O)(=O)n1cc(/C=C(\NC(=O)c2ccccc2Cl)C(=O)NCCN2CCOCC2)c2ccccc21 | 4 | -2 | 6 | 0 | 18
CCOc1ccc(NC(=O)c2cc3cc(C)ccc3n2C)cc1 | -1 | -1 | 2 | 1 | -56*
CC1CCN(CCOc2ccc(OCc3ccccc3)cc2)CC1 | 33* | 0 | -7 | 2 | -41*
Cc1ccc(C)c(N2CCN(C(=S)Nc3ccc4nc(N5CCN(C)CC5)cc(C)c4c3)CC2)c1 | 18 | 5 | -13 | 0 | -61*
O=C(Nc1ccc([N+](=O)[O-])cc1)c1ccccc1F | 2 | -3 | -9 | -1 | -17
CC(C)CCNC(=O)CSc1nc2ccccc2c(=O)[nH]1 | 2 | 0 | -2 | 0 | -3
Cc1c(C(=O)NC(=S)N(Cc2ccccc2)c2ccccn2)cccc1[N+](=O)[O-] | 1 | 9 | -4 | 0 | -28
COc1ccc(CC(=O)N2CCOCC2)cc1 | 3 | 6 | -2 | -1 | 6
Cc1ccc(Cl)cc1Nc1nn2c(=O)c3ccc(C(=O)NCc4ccc(F)cc4)cc3nc2s1 | 2 | -1 | -4 | -1 | -33*
CC1(C)CC(NCCN2CCN(C3=CC(=C(C#N)C#N)CC(C)(C)C3)CC2)=CC(=C(C#N)C#N)C1 | 0 | 2 | -5 | 0 | 2
CC1Cc2cc(S(=O)(=O)NCc3ccc(N(C)C)cc3)ccc2N1C(=O)C1CCC1 (stereo unspecified) | 6 | 45* | 1 | 0 | -16
Cc1cc(-c2csc(NC(=O)c3cc4ccccc4o3)n2)c(C)n1C | -2 | -2 | 1 | 1 | 8
O=C(C1CCC1)N1CCN(c2cccc(C(F)(F)F)c2)CC1 | 5 | 4 | -7 | 0 | -54*
Cc1noc(C(=O)N(C)c2ccccc2)c1Cl | 2 | 8 | 0 | 0 | 4
CCOCC(=O)Nc1cc(C(=O)OC)ccc1C(=O)OC | 0 | 0 | -10 | -1 | -19
COc1cc(/C=N/NC(=O)c2ccccn2)cc2c1OCO2 | 2 | 1 | -4 | 0 | -11
COc1ccc(NC(=O)CCN2CCN(c3ccccc3F)CC2)c(OC)c1 | 1 | -8 | -26 | 0 | -36*
Cc1ccc(C)c(OCCSc2nc3ccccc3n2CC(=O)N2CCOCC2)c1 | -2 | -3 | -2 | 1 | 5
COc1ccc(C2c3[nH]c4ccccc4c3CCN2C(=O)c2cn3ccccc3n2)c(F)c1 (stereo unspecified) | 1 | 3 | 11 | 0 | -4
Cc1ccc(O)c(NC(=O)c2cc(-c3ccccc3O)no2)c1 | 15 | -7 | 7 | 0 | -31*
O=c1c2sc3ccccc3c2n(Cc2cccc(F)c2)c(=O)n1Cc1ccccc1 | 6 | 15 | -2 | 1 | 1
CCCNC(=O)c1cnn2c(C)c(Cc3c(C)cc(C)cc3C)c(C)nc12 | -1 | 3 | 1 | 0 | 10
O=C(NCCc1ccccc1)/C(=C\c1ccc([N+](=O)[O-])cc1)NC(=O)c1ccco1 | 6 | -9 | -3 | 0 | -38*
SMILES | D1 ag | TRHR enhancer | D1 PAM | TRHR agonist | D1 antag
COc1cc(C2c3c(oc4ccc(F)cc4c3=O)C(=O)N2c2nc(C)c(C)s2)cc(OC)c1OC (stereo unspecified) | 52* | 10 | -8 | 0 | 2
CCc1ccc(-c2csc(-c3cc4cc(Br)ccc4oc3=O)n2)cc1 | 7 | 1 | -4 | 1 | -4
CCSc1ncc(Cl)c(C(=O)Nc2ccc(S(=O)(=O)N(C)c3ccccc3)cc2)n1 | 8 | -3 | 0 | 1 | 2
Cc1ccc(OCc2n[nH]c(=S)n2-c2ccccc2)cc1C | 1 | -6 | -1 | 0 | -7
CNC(=O)c1cc2cccc(OC)c2oc1=O | 0 | 4 | -2 | 0 | -12
CCOC(=O)C1C(=O)NC(N2CCN(Cc3ccccc3)CC2)=NC1c1ccccc1 (stereo unspecified) | 2 | -9 | -2 | 0 | 4
COc1cccc(OC)c1C(=O)Nc1cc2c(cc1N1CCOCC1)n(C)c(=O)n2C | 3 | 8 | -2 | 0 | -4
CCC(=O)N1CC2(CC(c3cccc(NC(=O)COc4ccc(Cl)cc4)c3)=NO2)C[C@@H]1C(N)=O (stereo partly specified) | 3 | 0 | 6 | 0 | -53*
CCc1nnc(NC(=O)C2CCC(CNc3c(N4CCCCC4)c(=O)c3=O)CC2)s1 (stereo unspecified) | 3 | -8 | -6 | 1 | -3
Cc1cc(=S)[nH]c2c(C)cccc12 | 1 | -8 | 7 | 0 | -2
CCc1noc(C)c1C(=O)N1CCN(S(=O)(=O)c2cc(C)ccc2C)CC1 | -1 | -6 | 11 | 0 | -31*
CSc1ccccc1C(=O)Nc1ccc(S(=O)(=O)NC2=NCCCCC2)cc1 | 0 | -6 | -3 | -1 | 23
ClCCCc1cn(C[C@H]2CC[C@@H]([C@@H]3CC[C@H](Cn4cc(CCCCl)nn4)O3)O2)nn1 | 0 | -1 | 1 | 1 | -1
O=C(Cc1ccc(S(=O)(=O)N2CCOCC2)s1)Nc1cc(C(F)(F)F)ccc1N1CCCC1 | 29 | -10 | 5 | -1 | 0
Cc1oc(-c2ccccc2F)nc1CS(=O)(=O)CC(=O)NCCCN1CCN(C)CC1 | 3 | -7 | -9 | 0 | 15
COC(=O)c1ccc(OC(=O)CN2C(=O)c3ccccc3C2=O)cc1 | 6 | -2 | -3 | 1 | -34*
Cc1ccc(C)c(NC2=NC3(CCCCC3)N=C(N)N2)c1 | -4 | -3 | -12 | 0 | -5
CCN1CCc2c(sc(NC(=O)c3ccc(S(=O)(=O)N4CCCC4)cc3)c2C(=O)NC)C1 | 1 | 3 | -3 | 1 | -19
COc1cc(/C=C2\SC(=S)N(CCC(=O)Nc3ccccc3)C2=O)cc(OC)c1OC | 46* | 2 | 0 | 14 | 6
O=C(Nc1nnc(S(=O)(=O)N2CCCC2)s1)c1ccc(F)cc1 | 5 | -6 | -4 | 0 | -1
COc1ccc(CNCc2ccc3ccccc3c2)c(OC)c1 | 34* | 10 | -4 | 1 | -20
